High-throughput results: PubChem BioAssay, Buhrlage Lab, Dana-Farber Cancer Institute and Novartis Institutes for BioMedical Research (Cambridge, Mass)
Compounds with a hit are over-represented: about 4.6% of the library has one in this group of screens.
USP7 block: inhibitors of human USP7 deubiquitinase. Q93009. purified USP7, Ub-rhodamine cleavage fluorescence. inhibition, % at 20 µM. 0.3% of 47,000 active. AID 1645854
UCHL1 block: inhibitors of human UCHL1 deubiquitinase | AID 1645859 | P09936 | inhibition, % at 20 µM | purified UCHL1, Ub-rhodamine cleavage fluorescence | 0.2% of 47,000 active
USP8 block: inhibitors of human USP8 deubiquitinase; AID 1645853; P40818; 4.2% of 47,000 active; purified USP8, Ub-rhodamine cleavage fluorescence, 30 min; inhibition, % at 20 µM
USP10 inh: human USP10 deubiquitinase inhibition. Q14694. purified USP10, Ub-rhodamine fluorescence, 60 min. inhibition, % at 20 µM. 1.1% of 47,000 active. AID 1645856
Target sequence (Q14694 whole entry, looked up): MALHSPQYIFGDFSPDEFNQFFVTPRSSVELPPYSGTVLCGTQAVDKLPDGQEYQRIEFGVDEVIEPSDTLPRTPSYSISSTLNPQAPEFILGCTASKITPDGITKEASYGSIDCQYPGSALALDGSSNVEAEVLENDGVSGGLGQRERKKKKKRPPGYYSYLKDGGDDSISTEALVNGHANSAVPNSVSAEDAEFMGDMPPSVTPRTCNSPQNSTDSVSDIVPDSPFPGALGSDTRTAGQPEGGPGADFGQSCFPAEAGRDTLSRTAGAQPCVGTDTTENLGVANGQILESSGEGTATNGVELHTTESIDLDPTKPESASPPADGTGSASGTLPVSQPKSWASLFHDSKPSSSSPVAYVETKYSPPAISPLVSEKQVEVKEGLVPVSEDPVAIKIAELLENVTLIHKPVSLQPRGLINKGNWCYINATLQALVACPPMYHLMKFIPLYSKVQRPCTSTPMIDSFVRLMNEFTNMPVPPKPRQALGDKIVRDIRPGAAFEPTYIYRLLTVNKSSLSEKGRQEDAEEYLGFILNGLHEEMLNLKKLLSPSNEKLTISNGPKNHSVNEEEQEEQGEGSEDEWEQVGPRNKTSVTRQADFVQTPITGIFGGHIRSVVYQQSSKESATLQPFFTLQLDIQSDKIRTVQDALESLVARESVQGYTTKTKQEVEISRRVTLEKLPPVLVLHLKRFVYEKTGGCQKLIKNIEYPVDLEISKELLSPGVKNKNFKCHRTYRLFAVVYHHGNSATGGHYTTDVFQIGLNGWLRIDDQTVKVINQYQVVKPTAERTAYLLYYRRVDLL
Of the large screens only hits and unclear results are named; the others gave an inactive call. Rule as the data show it: active = inhibition above about 30%; inactive = the rest.

COc1ccc(C2CC(c3ccccc3O)=NC3(CCN(C(C)=O)CC3)N2)cc1 (stereo not drawn)	none
Cn1c(SCCCOc2ccc(F)cc2)nc2cc(S(N)(=O)=O)ccc21	none
CCOc1ccc(NS(=O)(=O)c2ccc(NC(=O)Nc3ccccc3)cc2)cc1	USP8 block 44.7, USP10 inh 33.9
Cc1ncsc1CN1CCCC(c2ccnc3c(C(N)=O)cnn23)C1 (stereo not drawn)	none
Cc1ccc(CNC(=O)CCCn2c(=O)c3ccccc3n(CC(=O)Nc3cc(C)[nH]n3)c2=O)cc1	none
Cc1ccc(Nc2nc(NCc3ccco3)c3ccccc3n2)cc1	USP8 block 31.2
CCn1ncc(-c2ccnc3cc(C(=O)N4CCN(Cc5ccc(F)cc5)CC4)nn23)c1C	USP8 block 59.8
O=C(Nc1ccc(N2CCCC2=O)cc1)c1cncn1-c1ccccc1	none
O=C(Nc1cccc(F)c1)c1c(O)c2cnn(Cc3ccccc3)c2[nH]c1=O	USP8 block 61.5
COc1ccc(CCNCc2cc3c(C)nn(-c4ccc(Cl)cc4)c3[nH]c2=O)cc1OC	USP8 block 78.0
CCCCCCCc1cc(O)cc(O)c1	none
O=C(c1cccs1)[C@@H]1[C@@H](C(=O)c2ccc3c(c2)OCO3)[C@]2(C(=O)Nc3ccccc32)[C@H]2C=Cc3ccccc3N12	USP8 block 37.6
COc1cccc(-c2ccc(SCC(=O)Nc3ccc(F)c(F)c3)nn2)c1	USP8 block 31.5
O=C(Cc1ccccc1)Nc1nc(-c2cccc3ccccc23)cs1	none
Cc1nnc(-c2nnc(NCCC(C)C)c3ccccc23)o1	none
COc1ccc(-c2cc(C(=O)Nc3n[nH]c4nc(C)ccc34)[nH]n2)c(OC)c1	USP8 block 55.6
Cc1ccc(CNC(=O)CCCn2c(=O)c3sccc3n(CC(=O)Nc3cc(Cl)ccc3C)c2=O)cc1	none
O=C(/C=C/c1ccc2c(c1)OCO2)Nc1nc2n(n1)C(c1ccccc1)CC(=O)N2 (stereo not drawn)	USP8 block 61.9
Cc1nc2cccnc2n1C1CCN(S(=O)(=O)c2cccc(C(F)(F)F)c2)C1 (stereo not drawn)	none
CCOc1ccccc1-c1cc(NC(=O)c2cc3ccc4cccnc4c3[nH]2)on1	USP8 block 69.1, USP10 inh 53.1
O=C(CCCn1c(=O)c2sccc2n(Cc2ccc(F)cc2)c1=O)NCc1ccco1	USP8 block 33.0
COc1ccc(NC(=O)CSC2=NC3(CCCCC3)Nc3ccccc32)c(OC)c1	none
CC(C)NC(=O)c1[nH]nc2c1COc1ccccc1-2	none
O=C(O)COCC(=O)Nc1cc(C(F)(F)F)ccc1N1CCCC1	none
COc1cccc(O[C@@H]2C[C@@H](NC(=O)c3cncn3C)[C@H](O)[C@H]2O)c1	none
Cc1nn(-c2ccc(Cl)cc2)c2[nH]c(=O)c(CNCC3CCCO3)cc12 (stereo not drawn)	USP8 block 85.6
Fc1ccc(Cc2nnc(-c3cnc4onc(C5CCCC5)c4c3)o2)cc1	none
O=C(Cn1c(=O)n(Cc2ccc(C(=O)NCc3ccco3)cc2)c(=O)c2ccccc21)Nc1ccc2c(c1)OCCO2	USP8 block 74.4, USP10 inh 41.0
COC[C@H]1CCCN1C(=O)CC[C@H]1CNC(=O)[C@@H]2[C@@H](CCN2C2CCCCC2)N1C	none
Cc1ccc(C(=O)N2CCc3cc(-c4csc(NC(=O)CN(C)C5CCCCC5)n4)ccc32)cc1	USP8 block 58
O=C(CCC1=NS(=O)(=O)c2ccc(C(F)(F)F)cc2N1)NCc1ccccc1	none
CCOC(=O)N1CCN(S(=O)(=O)c2ccc(C(=O)Nc3ccc(OC)c4ccccc34)cc2)CC1	USP8 block 56
CC(C)N1CC[C@@H]2[C@H]1C(=O)NC[C@H](CCC(=O)N1CCOCC1)N2C	none
Cc1oc2ncn3nc(C(C)Oc4cccc5ccccc45)nc3c2c1C (stereo not drawn)	USP8 block 77.7
O=C(NCc1ccc2c(c1)OCO2)c1[nH]nc2c1COc1ccccc1-2	USP8 block 54 (no result: USP7 block)
Nc1nc(OCc2ccccc2)c2[nH]c(/C=C/c3cccs3)nc2n1	USP8 block 72
CC1OC2CC(O)C1(O)C1=C2C(O)=C(C(N)=O)C(=N)C1=O (stereo not drawn)	UCHL1 block 52.0, USP8 block 38.7, USP10 inh 35.8
O=C(Nc1ccc2c(c1)OCO2)c1ccc2nc(C(F)(F)F)sc2c1	USP8 block 55
Cc1cccc(NC(=O)Cn2cc(C(=O)N3CCOCC3)c(=O)c3ccc(C)nc32)c1	USP8 block 34.5
Cc1cccc(-c2c3c(=O)n(C)c(=O)n(C)c3cn2CC2CCCO2)c1 (stereo not drawn)	none
N#Cc1cccc(NC(=O)c2[nH]nc3c2COc2ccccc2-3)c1	USP8 block 72, USP10 inh 41
COc1ccc(C2CC(c3ccc(Cl)cc3)N(C(=O)C(C)C)c3ncnn32)cc1 (stereo not drawn)	none
CCOc1ccc(NS(=O)(=O)c2ccc(NC(=O)COc3ccccc3C)cc2)cc1	none
CCS(=O)(=O)N1Cc2ccccc2CC1C(=O)NCc1ccc2c(c1)OCO2 (stereo not drawn)	USP8 block 38.7
CNc1nccnc1CC1CCCN(C(=O)c2ccc3n[nH]nc3c2)C1 (stereo not drawn)	none
Cc1sc(NC(=O)CN2CCc3ccccc3C2)nc1-c1ccc2c(c1)CCN2C(=O)C1CCCCC1	USP8 block 76
CCN1CCC2(CC1)N=C(c1ccc3c(c1)OCO3)CC(c1ccccc1O)N2 (stereo not drawn)	USP8 block 33.5
Cc1ccc(N2CC(C(=O)Nc3cccc(-c4noc(C)n4)c3)CC2=O)cc1 (stereo not drawn)	USP8 block 40
CCCn1c(=O)c(-c2ccc(C(=O)NCc3ccc(OC)cc3)cc2)nc2cccnc21	USP7 block 31, USP8 block 65, USP10 inh 33
Cc1cccc(C(=O)N2CCc3cc(-c4nc(NC(=O)CNc5ccccc5)sc4C)ccc32)c1	USP8 block 57
Cc1ccc2[nH]c(C3CCCN(C(=O)CCn4nnnc4C)C3)c(-c3ccncc3)c2c1 (stereo not drawn)	none
CCN1CCN(c2ccc(NC(=O)c3ccc(OC)cc3)cn2)C1=O	none
Cc1ccc(C)c(Cn2nnc3c(=O)[nH]c(C4CCN(C(=O)C5CC5)CC4)nc32)c1	none
O=C(CCCCCn1c(=O)c2sccc2n(CC(=O)c2ccc(Cl)c(Cl)c2)c1=O)NCc1ccc2c(c1)OCO2	USP8 block 89.3, USP10 inh 46.1
CCCCC[C@H](O)/C=C/C=C/CCCCCCCC(=O)O	none
Cc1cc(F)ccc1NC(=O)CCc1nc(CSc2nnc(-c3ccncc3)o2)no1	none
Cc1ccc(-c2noc(Cc3nnc(-c4ccccc4)o3)n2)cc1	none
COc1cccc(CN2CCn3nc(-c4ccccc4OC)cc3C2)c1	none
O=C(CN1CCc2ccccc21)Nc1cc(C(=O)O)ccc1O	USP8 block 49
CCOC(=O)CSc1c(CC)cnc2c1c(=O)n(C)c(=O)n2C	none
COC(=O)c1ccccc1NC(=O)Cn1c(=O)n(CCCC(=O)NCc2ccco2)c(=O)c2ccccc21	USP8 block 58.5, USP10 inh 54.1
O=C(CN1C(=O)COc2ccc(Cl)cc21)Nc1cccc2ncccc12	USP8 block 73
CC1=C(C(=O)NCc2ccccc2Cl)C2(CCC(C)CC2)OC1=O (stereo not drawn)	none
COc1ccc(OC)c(C(=O)C2C(C(C)=O)N3c4ccccc4C(C)=CC3C23C(=O)Nc2ccccc23)c1 (stereo not drawn)	none
Cc1cc2c3c([nH]c2cc1S(=O)(=O)Nc1c(C)cccc1C)CCCC3=O	none
